# Laboratory results taken from the supplement of paper PMC3616981.
# Compound: CC(C)c1cccc(C(C)C)c1N1C(=O)c2ccc(O)cc2C1=O
# Assay: reporter fold induction vs vehicle; higher = higher reporter activity
# Description: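 Attagene multiplexed transcription-factor reporter assay (48 cis response elements and 25 trans nuclear-receptor constructs) treated with 5HPP-33 at 8 concentrations (0.091–200 µM). The response is fold induction of reporter activity relative to vehicle control. Cell line and time not stated in the paper; tested in ToxCast Phase II for this study.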
Target,reporter fold induction (0.091 µM),reporter fold induction (0.274 µM),reporter fold induction (0.823 µM),reporter fold induction (2.469 µM),reporter fold induction (7.407 µM),reporter fold induction (22.22 µM),reporter fold induction (66.67 µM),reporter fold induction (200 µM)
DR4_LXR_CIS,1.02,0.906,1,1.02,0.88,0.462,0.424,0.478
CAR_TRANS,1.1,0.946,0.997,0.985,0.814,0.835,0.84,0.343
FoxO_CIS,1.07,1.02,0.985,0.99,1.03,0.938,0.872,1.07
Sp1_CIS,1.04,1.04,1.02,0.989,1.11,1.08,1.39,2.02
VDRE_CIS,1.07,1.09,0.969,0.979,1.62,1.76,2.18,3.25
